Pf Dd2 inh: Plasmodium falciparum Dd2 growth inhibition; P. falciparum Dd2 growth, SYBR Green, 72 h; Potency, µM (highest dose often 28.9 µM), hits mostly inhibitors; actives 4.3% (n = 120,000); active = well fitted inhibition curve with a large enough effect; note: nearly all actives have a fitted effect of over 65% in size
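Readout: SYBR Green fluorescence, 485 nm excitation, 535 nm emission, after ~16 h lysis at 37C. Before that, Dd2-infected red cells (2.5% hematocrit) grew 72 h with compound, 29 uM top final concentration.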
Numbers stand for hits; i = inactive; [ ] = dose if it differs, or a comment. This excerpt belongs to a sample that is enriched for hits.

SMILES | Pf Dd2 inh
CCCNC(=O)C1CCC(Cn2c(=O)c3sccc3n(CC(=O)NCc3ccccc3)c2=O)CC1 (stereo not drawn) | i
Cc1cn2nc(C(=O)Nc3ccccc3C)cc2c(N(C)Cc2ccccc2)n1 | i
CN1C(=O)CS(=O)(=O)C12CCN(C(=O)c1ccc(F)c(F)c1)CC2 | i
COc1ccccc1Nc1sc(C(=O)c2ccc(C)cc2C)c(N)c1S(=O)(=O)c1ccccc1 | i
COc1cccc(CNC(=O)CCC2CCN(C(=O)c3ccccc3F)CC2)c1OC | i
CCCS(=O)(=O)NC[C@H]1C[C@@H]2CCN1C[C@@H]2c1cc(-c2ccc(OC)c(OC)c2)nc(C)n1 | i
COCCNC(=O)[C@@H]1C[C@H](Oc2ccccc2)CN1S(=O)(=O)Cc1ccccc1F | i
CCc1ccc(CN2CCC(C(=O)Nc3ccc(Oc4cccnc4)cc3)CC2)o1 | 11.2µM
COC(=O)CNC(=O)N1CCC(OC2CCN(Cc3ccccc3)CC2)CC1 | i
CS(=O)(=O)N1C[C@@H]2C[C@H]1C(=O)N(Cc1ccc(OC(F)(F)F)cc1)c1ccccc1O2 | i
CC1=C[C@@H](CNC(=O)COCC(=O)O)[C@H](C(C)C)C[C@H]1CC(=O)N1CCCC1 | i
COc1cc(OC)c(NC(=O)C(C)n2c(=O)cc(-c3ccccc3)c3c(C)nn(C)c32)cc1Cl (stereo not drawn) | 10µM
CC(=O)N1CCOc2cc(S(=O)(=O)Nc3cc(C(F)(F)F)ccc3Cl)c(C)cc21 | i
CCC(CC)NCc1cccnc1Oc1ccccc1 | 12.6µM
CC(=O)N1CCOc2cc(S(=O)(=O)NC(C)c3ccccc3)c(Cl)cc21 (stereo not drawn) | i
CN(C)C[C@@H]1CN(S(C)(=O)=O)C[C@H]1NC(=O)c1ccnn1C | i
Cc1ccc(C(=O)N2CC(Oc3ccc(F)cc3C)C2)cc1 | 11µM
CCC(=O)N1Cc2ccccc2CC2(CCCN2Cc2ccc(OC)cc2)C1 (stereo not drawn) | i
N#Cc1ccc(C(=O)NCc2ccc3c(c2)CCN3C(=O)c2ccc(F)cc2)cc1 | 5µM
O=C(c1cc(C2CC2)no1)N1C[C@@H](CN2CCCCC2)[C@@H](CO)C1 | i
O=C(c1ccc(-c2cccc(O)c2)nc1)N1CCCN(c2ncccn2)CC1 | i
CCOC(=O)C1CCN(CCC(=O)Nc2ccc(OC)cc2)CC1 | i
CCCn1ccc2oc(C)c(C(=O)NCc3ccccc3)c2c1=O | i
COC(=O)c1ccc2nc(CO[C@H]3CN(Cc4ccc5c(c4)OCO5)C[C@H]3F)[nH]c2c1 | 8.91µM
O=C(CN1C(=O)COc2ccc(C(=O)COc3cccc(F)c3)cc21)NCc1ccc2c(c1)OCO2 | i
SMILES | Pf Dd2 inh
COC(=O)CC1Oc2ccc(F)cc2-n2cc(-c3ccc(Cl)cc3)nc21 (stereo not drawn) | 11.2µM
COCC(=O)N1CCC2(CC1)C(=O)Nc1cc(Oc3ccccc3)c(OC)cc12 | i
COc1cccc(C(=O)Nc2ccc3c(c2)CN(Cc2ccc(F)cc2)C(=O)C(C)O3)c1 (stereo not drawn) | i
COc1ccccc1NC(=O)c1sc2nc(N3CCOCC3)c3c(c2c1N)CC(C)(C)OC3 | i
CCNC(=O)NC[C@H]1C[C@@H]2CCN1C[C@@H]2c1cc(-c2ccc(OC)c(OC)c2)nc(C)n1 | i
COc1ccc(-c2ccc3nnc(CNC(=O)c4ccc[nH]4)n3n2)cc1 | i
CC(=O)Nc1ccc(NC(=O)C2CCN(c3cnccn3)CC2)cc1 | i
Cc1ccc(-c2n[nH]c3c2C(c2ccccc2Cl)N(c2ccc(C(=O)O)cc2)C3=O)cc1 (stereo not drawn) | i
COc1ccc(OC)c(CNC(=O)c2nnn3c2COC(c2ccc(Cl)cc2)C3)c1 (stereo not drawn) | i
CN(C)[C@@H]1CN(C(=O)C2CCC2)CC[C@]1(O)c1ccccc1 | i[5.79 µM]
Cc1cc(C)cc(NS(=O)(=O)c2ccc3[nH]cc(C(=O)NCCc4ccccc4)c(=O)c3c2)c1 | i
COc1ccccc1OCCNC(=O)CCC[C@H]1NC[C@@H]2C[C@H]1CN(Cc1ccccc1)C2 | i
O=C(O)CCc1nc(C2CCOCC2)n[nH]1 | i
CCc1cc(=O)n(CC(=O)Nc2cc(OC)c(OC)c(OC)c2)c(N2CCOCC2)n1 | i
O=C1c2c(nc(COc3ccc4c(c3)OCO4)n2Cc2ccccc2)NCCN1Cc1ccccc1 | i
COc1ccc2[nH]cc(CCNC(=O)Nc3ccccc3)c2c1 | i
Cc1ccc(C(=O)NC[C@H]2C[C@@H]3CCN2C[C@@H]3c2cc(-c3ccccc3Br)nc(C)n2)cc1 | i
COc1ccc(S(=O)(=O)N2CCC(C(=O)Nc3ccc(Oc4ccccc4)cc3)CC2)cc1 | i
COc1ccc2cc(C(=O)N3CCC(Cc4ccc(C(=O)NC5CC5)cc4)CC3)[nH]c2c1 | 4.5µM
Cc1ccc(NC(=O)c2sc3nc(-c4ccc(F)cc4)ccc3c2N)cc1F | i
COCCn1c2c(c(=O)n1-c1ccccc1)CCN(C(=O)c1cccc(O)c1)C2 | i
Cc1nc2scc(CC(=O)NCc3ccco3)n2c(=O)c1-c1cc(C)n(-c2cccc(F)c2)n1 | i
Cc1nc(-c2ccc(F)cc2)cc([C@H]2CN3CC[C@H]2C[C@@H]3CNS(=O)(=O)Cc2ccccc2)n1 | i
Cc1ccc(F)c(C(=O)N[C@H](Cc2ccccc2)C2CC(O)C2)c1Cl (stereo partly drawn) | i
Cc1ccc(CNc2ccc3nnc(C4CCC4)n3n2)o1 | 7.08µM
SMILES | Pf Dd2 inh
CN(CC1CCOC1)C(=O)c1ccc(F)c(F)c1 (stereo not drawn) | i[5.79 µM]
COCCOC1CN(C2CCN(Cc3ccc(C)o3)CC2)C12CCCCC2 (stereo not drawn) | 5µM
CCCCN1C(=O)c2ccccc2C(C(=O)NC(C)C)C12CCCCC2 (stereo not drawn) | i
COc1ccc(OC2CN(C(=O)c3ccccc3)C2)cc1 | i
O=[S+]([O-])(c1cccs1)N1CC(Oc2ccc3c(c2)OCO3)C1 | i
CC1(C)[C@H](Cc2cc(CC3CCCCC3)on2)C[C@@H]1NC(=O)c1ccco1 | 5.01µM
c1cncc(-c2nc3ncccc3[nH]2)c1 | i
Cc1ccc(OC2CN(C(=O)c3ccc(F)cc3)C2)cc1C | i
Cc1ccc(C(=O)N2CCC3(CC2)NC(=O)N(c2ccccc2Cl)N3)c(C)c1 | i
CCOc1ccccc1NC(=O)CSc1nc2c(oc3ccccc32)c(=O)n1Cc1ccco1 | i
CN(C)c1ccc(CN2CCC3(CC2)C(=NC2CCCCC2)NC(=O)N3c2cccnc2)cc1 | i
CCC(=O)NCC(c1ccc2c(c1)OCO2)N1CCN(c2ccccc2)CC1 (stereo not drawn) | i
CCOc1ccc(C(=O)N2CCC[C@H]2c2nc(-c3ccccc3)no2)cc1 | i
CCCNC(=O)OC[C@H]1C[C@@H]2CCN1C[C@@H]2c1cc(C(CC)CC)nc(-c2ccncc2)n1 | 1.41µM
CC(=O)NCCNC(=O)[C@H]1CN2CCC1C[C@@H]2Cn1cc(CN(C)Cc2ccccc2)nn1 (stereo partly drawn) | i
Cc1ccncc1-c1c(C)nn2c1N(Cc1cccc(O)c1)CCC2 | i
COc1cccc(C(=O)Nc2nc(-c3ccc(Br)cc3)ns2)c1 | i
CCC(CC)C(=O)NC[C@H]1O[C@@H](CC(=O)N2CCN(c3ccc(F)cc3)CC2)[C@H](O)[C@@H]1O | i
CCOC(=O)c1ccc(N2C(=O)c3n[nH]c(-c4cccs4)c3C2c2ccc(O)c(OC)c2)cc1 (stereo not drawn) | i
COCCN1C(=O)[C@H]2CN(Cc3ccc(C)c(C)c3)C[C@H]2C1=O | i
Cc1nc(-c2ccccc2)cc([C@H]2CN3CC[C@H]2C[C@@H]3CNC(=O)C2CCC2)n1 | i
CCOC(=O)c1ccc(N2C(=O)c3[nH]nc(-c4ccc(OC)cc4)c3C2c2ccc(C)cc2)cc1 (stereo not drawn) | 8.91µM
O=C(CCC1CCN(C(=O)[C@H]2C[C@@H]3C=C[C@H]2C3)CC1)N1CCC(Cc2ccccc2)CC1 | i

Compound activity deposited in PubChem BioAssay by National Center for Advancing Translational Sciences (NCATS).
